Hits are enriched below; roughly 7.3% of the tested compounds scored in any of these assays.
FMDV inh = High Throughput Screening for Foot and Mouth Disease Virus Antivirals. FMDV antiviral cell-based qHTS. Potency, µM (highest dose often 57.9 µM), most hits filed as inhibitors. 410,000 tested, 1.2% active. AID 1159524, 2015; calls by dose curve; tested in HEK293T cells; also: read-out not given here; nearly all actives have a fitted effect of over 45% in size
Vaccinia Venus = qHTS for Stage-Specific Inhibitors of Vaccinia Orthopoxvirus: Venus Reporter Primary qHTS; AID 720580, 2013; Vaccinia virus Venus reporter expression, fluorescence; 330,000 tested, 0.46% active; Potency, µM (top dose mostly 36.5 µM), most hits filed as inhibitors; calls by dose curve; tested in A549 cells; also: nearly all actives have a fitted effect of over 30% in size
VACV mCherry inh = qHTS for Stage-Specific Inhibitors of Vaccinia Orthopoxvirus: mCherry Reporter Primary qHTS; Potency, µM (titrated, usually from 36.5 µM), actives largely listed as inhibitors; Vaccinia virus mCherry reporter infection, fluorescence; 310,000 tested, 0.63% active; calls by dose curve; tested in A549 cells; also: nearly all actives have a fitted effect of over 35% in size
HCV inhibitor = qHTS Assay for Inhibitors of Hepatitis C Virus (HCV). AID 651820, 2012. Huh7.5.1 HCVcc-Cre infection, luciferase reporter, 44 h. 340,000 tested, 3.4% active. Potency, µM (doses to about 41.8 µM), usual class: inhibitors; active = well fitted inhibition curve with a large enough effect; inconclusive = small, poorly fitted or top-dose-only effect, or another doubt; inactive = no such curve, though single readings can be large or run the other way
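Infectious HCV cell culture screen: compound-treated cells (1,000/well, pre-plated 4 h) are infected with HCVcc-Cre at roughly 0.5 moi and grown 44 h. Infection is quantified by luciferase signal after 15 min substrate incubation at room temperature.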
HCMV inh = qHTS Assay for inhibitors of the human cytomegalovirus (HCMV). HFF cells, HCMV-luciferase reporter, 72 h; stronger effect = lower value. activity change, negative = inhibition, % at 57.5 µM. 410,000 tested, 4.5% active. AID 1259415, 2018; in the data active = activity change below about -60%; inconclusive = no clear call, values can overlap the other calls; inactive = above about -39%
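After 16 h attachment at 37C, HFF cells received test compound and HCMV-luciferase (1 PFU/cell); reporter luminescence read 72 h later, data normalized against buffer-only and known inhibitor Salinomycin.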
Numbers stand for hits; n = inactive; u = inconclusive; x = not tested or not shown; ! = not active in a repeat; [ ] = another dose, or the depositor's remark.

SMILES	FMDV inh	Vaccinia Venus	VACV mCherry inh	HCV inhibitor	HCMV inh
CC(=O)c1c(C)[nH]c(C(=O)OCC(=O)Nc2cccnc2Cl)c1C	u	n	n	u	n
C[C@@H]1CN([C@H](C)CO)C(=O)c2cc(NC(=O)Nc3ccc(C(F)(F)F)cc3)ccc2O[C@H]1CN(C)S(=O)(=O)c1ccc(Cl)cc1	n	n	n	u	-76.0
CCCCSCCCNC(=O)c1cn(CC)c2ccc(S(=O)(=O)N(C)C3CCCCC3)cc2c1=O	n	n	n	x	n
CCOc1ccc(CNC(=O)c2cc3cc(S(=O)(=O)N4CCCCC4)ccc3n2C)cc1	u	n	n	x	-68
Cc1cc(=O)n2c(sc3ccccc32)c1C#N	n	n	n	n	-90.5
Cc1ccc(NC(=O)CSc2nnc(CSc3nc(C)cc(C)n3)n2Cc2ccco2)c(C)c1	n	n	n	11µM	n
O=c1c(-c2ccc(F)cc2)nc2cnc(N3CCOCC3)nc2n1Cc1ccc(F)cc1	n	x	x	x	x
CC1=C(C(=O)OCc2ccc3c(c2)OCO3)C(c2ccc(Cl)cc2)NC(=O)N1 (stereo unspecified)	x	u	u	u	-86
CCc1nc(SCC(=O)c2ccccc2)c2ccccc2n1	n	n	n	u	n
C/C(=N\Nc1ccc(F)cc1F)c1ccccc1O	n	n	n	u	-69
O=C(Nc1ccc(Cl)c(C(F)(F)F)c1)C1CCN(S(=O)(=O)c2cccc3nonc23)CC1	32µM	n	n	x	u
CC(C)CNC(=S)N1CCC(C(=O)c2ccc3c(c2)OCCO3)CC1	n	x	x	u	-63
CN(C)S(=O)(=O)n1cc(/C=C(\NC(=O)c2ccccc2F)C(=O)N2CCCCC2)c2ccccc21	n	n	u	x	-97
COCC(=O)Nc1cc(C(=O)N2CCN(c3ccccc3)CC2C)c2c(c1)nc(-c1ccncc1)n2C (stereo unspecified)	n	n	n	x	x
Cc1ccc(S(=O)(=O)N2CCN(c3nc(-c4ncccn4)nc4ccccc34)CC2)cc1	x	n	n	x	x
N#C/C(=C\c1ccc(Cl)cc1Cl)c1nc(-c2cccc(Cl)c2)cs1	n	n	n	x	n
Cc1cc(C)cc(-n2cnc3cc(C(=O)NCCc4ccccc4)ccc32)c1	n	n	n	x	-99
Cc1ccc(/C=C/C(=O)c2nc3ccccc3[nH]2)cc1	n	x	x	u	n
O=C(O)c1cccc2c1C(=O)c1ccccc1-2	n	n	n	n	n
COc1ccc(C2=CC(c3ccc(F)cc3)n3ncc(C(=O)Nc4ccc(C)cc4)c3N2)cc1 (stereo unspecified)	n	n	u	x	-88.3
CC(C)(C)c1ccc(NC(=O)COC(=O)C2(C)CC2(Cl)Cl)cc1 (stereo unspecified)	n	x	x	11.2µM	n
Cn1c(=O)c2c(-c3ccccc3Cl)n(-c3cc(Cl)ccc3O)cc2n(C)c1=O	n	n	n	x	n
CC(C)CC(N)c1csc(NC(=O)Nc2ccccc2Cc2ccccc2)n1 (stereo unspecified)	n	u	u	x	n
COC(=O)c1cccc(C(=O)N2CCc3c(cnc(C)c3CNC(=O)c3ccsc3)C2)c1	n	n	n	x	x
CN1CCC(N2CCN(C3CN(CCc4ccccc4)S(=O)(=O)C3)CC2)CC1 (stereo unspecified)	n	n	n	x	n
SMILES	FMDV inh	Vaccinia Venus	VACV mCherry inh	HCV inhibitor	HCMV inh
Cc1c(C(=O)NCC(C)(C)N2CCOCC2)cnn1-c1ncc2c(n1)-c1ccccc1CC2	n	n	n	x	x
O=C(Nc1ccc2nc3n(c(=O)c2c1)CCCCC3)c1c(F)ccc([N+](=O)[O-])c1F	10µM	u	u	14µM	-100
O=S1(=O)N[C@@H](Cc2ccccc2)COc2cccc(N3CCCC3)c21	x	x	x	x	n
CCN(CC)CCOC(=O)c1ccc(N/C=C(/C#N)c2nc(-c3ccc4c(c3)OCO4)cs2)cc1	n	n[7.34 µM]	n[7.34 µM]	10µM	n
Cc1ccc(NC(=O)Nc2cccc([N+](=O)[O-])c2)cc1F	n	u	u	11µM	-100
CCOc1ccccc1NC(=O)Nc1cccc(S(N)(=O)=O)c1	n	n	n	31.6µM	u
Cc1ccc(-c2csc(N3CCC(NS(=O)(=O)c4ccc5c(c4)OCCO5)CC3)n2)cc1	u	8.91µM	u	10µM	-85.3
COc1cc(/C=C2\C=Cc3ccccc32)ccc1N(C)C	x	n	n	x	x
O=C(N/N=C/c1sc(=O)n(Cc2ccc(Br)cc2)c1Cl)c1ccco1	n	n	n	u	-92
CC1(C2CCN(Cc3c[nH]c4ccccc34)CC2)NC(=O)N(CCN2CCOCC2)C1=O (stereo unspecified)	n	n	n	x	x
S=C(NCc1cccs1)Nc1cccc(Cl)c1Cl	n	n	n	n	-79
COc1ccc(-c2nc3cnc(Nc4ccc(F)c(Cl)c4)cc3n2C)cc1OC	x	x	x	x	n
CCc1nc2ccccc2c(C(=O)OCC(=O)Nc2ccc(S(=O)(=O)N3CCOCC3)cc2)c1C	u	u	u	11.2µM	n
COc1ccccc1Nc1nc(-c2ccccc2)nc2ccccc12	n	x	x	10µM	u
COc1ccc(Nc2nc(NCCO)nc(N3CCCC3)n2)cc1	n	x	x	x	u
O=C(/C(=C/O)N=Nc1cccc(C(F)(F)F)c1)c1ccccc1	u	n	n	u	u
COc1ccc(NC(=O)CN(C)C(=O)c2ccccc2OCC(=O)Nc2cccc(C(F)(F)F)c2)cc1	n	n	n	u	u
CNc1ccccc(C(=O)/C=C/c2ccccc2OC)c1=O	u	u	n	u	n
Cc1ccc(CN(Cc2cccn2-c2nnc(N3CCCC3=O)s2)C(=O)Nc2ccccc2Cl)cc1	n	n	n	x	n

High-throughput results from PubChem BioAssay.
